Measured values from publication PMC4336329 (PLoS ONE, 2015).
About 14,000 (4.5%) of roughly 310,000 compounds showed an effect of 50% or more. The effect is printed as a negative number. For the sample, strong results were picked, then their nearest neighbours and some compounds at random.

target: human ether-à-go-go-related gene (hERG) potassium channel (human, UniProt Q12809); experiment: primary screen, population patch clamp on CHO cells stably expressing hERG; higher = less effect of the substance
Sequence (Q12809 whole entry, looked up): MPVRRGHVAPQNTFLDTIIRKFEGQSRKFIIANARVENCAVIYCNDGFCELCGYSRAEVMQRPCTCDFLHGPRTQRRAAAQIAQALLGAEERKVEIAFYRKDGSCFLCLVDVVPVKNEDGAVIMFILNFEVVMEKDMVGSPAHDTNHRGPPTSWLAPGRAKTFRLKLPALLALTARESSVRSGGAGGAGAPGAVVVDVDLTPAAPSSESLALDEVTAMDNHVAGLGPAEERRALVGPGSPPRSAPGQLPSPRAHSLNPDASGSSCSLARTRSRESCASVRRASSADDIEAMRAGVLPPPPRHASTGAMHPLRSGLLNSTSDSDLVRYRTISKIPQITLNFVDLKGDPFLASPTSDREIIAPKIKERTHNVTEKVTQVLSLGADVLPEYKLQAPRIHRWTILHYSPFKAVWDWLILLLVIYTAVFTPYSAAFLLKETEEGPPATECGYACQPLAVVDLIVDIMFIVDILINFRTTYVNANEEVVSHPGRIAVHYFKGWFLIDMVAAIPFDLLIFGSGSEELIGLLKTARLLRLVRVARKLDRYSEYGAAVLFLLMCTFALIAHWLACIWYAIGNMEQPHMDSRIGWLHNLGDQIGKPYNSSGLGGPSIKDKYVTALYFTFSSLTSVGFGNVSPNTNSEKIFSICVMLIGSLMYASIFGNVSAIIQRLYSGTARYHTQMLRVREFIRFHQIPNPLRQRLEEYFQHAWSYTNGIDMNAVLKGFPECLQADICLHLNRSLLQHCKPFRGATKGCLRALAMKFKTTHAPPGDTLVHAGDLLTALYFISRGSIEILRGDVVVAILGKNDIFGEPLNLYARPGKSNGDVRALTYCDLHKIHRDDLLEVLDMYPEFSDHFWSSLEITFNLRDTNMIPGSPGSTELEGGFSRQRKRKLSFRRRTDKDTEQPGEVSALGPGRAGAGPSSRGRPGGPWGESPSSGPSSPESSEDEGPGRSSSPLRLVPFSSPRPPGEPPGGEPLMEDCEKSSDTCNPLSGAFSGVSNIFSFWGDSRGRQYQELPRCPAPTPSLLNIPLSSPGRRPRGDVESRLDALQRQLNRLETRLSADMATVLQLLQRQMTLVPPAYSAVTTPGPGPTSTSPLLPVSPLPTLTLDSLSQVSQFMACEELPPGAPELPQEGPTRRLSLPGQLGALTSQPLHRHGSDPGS
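Note: peak tail current of the secondary pulse compared with the same well before compound.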

| SMILES | hERG current change (%, negative = inhibition) at 10uM [%] |
| --- | --- |
| COc1cc(CC(=O)Oc2ccc3c(c2)OCO3)cc(OC)c1OC | -2.51 |
| CC1(C)Cn2c(nnc2-c2ccccc2)S1 | 14.1 |
| CCOc1ccc(N2C(=O)CC(NCC3CCCO3)C2=O)cc1 (stereo not drawn) | 2.22 |
| O=C(CN1CCN(Cc2ccccc2)CC1)NC(c1ccccc1)c1ccccc1.O=C(O)C(=O)O | -59.8 |
| CN(C)CCC(O)c1ccccc1 (stereo not drawn) | 9.45 |
| N#Cc1ccccc1NC(=O)CSc1ccc([N+](=O)[O-])cn1 | 13.1 |
| Cc1c(C)c2ccc(OCC(=O)N3C[C@H]4C[C@@H](C3)c3cccc(=O)n3C4)c(C)c2oc1=O | 1.39 |
| O=C(C[n+]1ccc(/C=N/O)cc1)N(Cc1ccccc1)Cc1ccccc1.[Cl-] | 0.798 |
| COc1ccc(OCc2cc(C(=O)O)c(C)o2)cc1 | 2.69 |
| O=[N+]([O-])c1ccc(N2CCN(Cc3cccc([N+](=O)[O-])c3)CC2)cc1 | -71.8 |
| CCN1C(=NCCCCO)N[C@@H](c2cccc(F)c2)C(C(=O)OC)=C1C | 6.82 |
| CCc1nn(CCCC(=O)Nc2ccc(C)c(C)c2)c(=O)c2cc3occc3n12 | 4.15 |
| O=C(NCc1ccc(F)cc1)C1CCN(C(=O)NCc2ccccc2)CC1 | 6.31 |
| COC(=O)c1ccc(C(=O)OC)c(NC(=S)N2CCC(N3CCCCC3)CC2)c1 | -15 |
| CCNc1nc(SC(C)C(=O)Nc2ccccc2)nc(N(C)C)n1 (stereo not drawn) | 11.8 |
| CCOC(=O)CSC1=C(C#N)C(c2ccc(C)cc2)C(C(=O)OC)C(=O)N1 (stereo not drawn) | -4.56 |
| Cc1ccc2[nH]c(-c3ccccc3)c(CN3CCCC3)c(=O)c2c1 | -12.2 |

| SMILES | hERG current change (%, negative = inhibition) at 10uM [%] |
| --- | --- |
| CCOC(=O)N/N=C/C=C/c1ccccc1 | 1.98 |
| Nn1c(SCc2c(F)cccc2F)nnc1-c1ccccn1 | 2.69 |
| COc1ccccc1N1CCN(c2ncnc3sc(C(=O)NCC4CCCO4)c(C)c23)CC1 (stereo not drawn) | -5 |
| Cc1ccc(S(=O)(=O)N(C)C)cc1NC(=O)C1CCC1 | 12.2 |
| COCCn1c(SCC(=O)N2CCN(c3ccccc3)CC2)nc2c(c1=O)SC(C)C2 (stereo not drawn) | -58.8 |
| Cc1ccc(C(=O)N2CCN(c3ccc(NC(=O)COc4ccccc4C)cc3)CC2)cc1 | -73.6 |
| C=CCn1c(SCC(=O)Nc2ccc(OC)cc2)nnc1-c1cnccn1 | -23.1 |
| Cc1ccc(N2CCN(S(=O)(=O)c3nnc(NC(=O)c4ccco4)s3)CC2)cc1 | 15.6 |
| c1ccc2c(c1)nc(N1CCOCC1)c1ccccc12 | 11.2 |
| CN(C)CCCN(Cc1ccccc1)C(=S)NCc1ccccc1 | -24.7 |
| c1ccc(Cc2nnc3sc(-c4ccccn4)nn23)cc1 | -6.6 |
| Cc1ccc(S(=O)(=O)N2CCCC2CNC(=O)c2ccc(F)c(F)c2)cc1 (stereo not drawn) | -52.5 |
| O=C(CSc1nccn(-c2ccc(Br)cc2)c1=O)NC1CCCC1 | 13.7 |
| CCCNC(=O)COc1ccc2c(=O)c(Oc3ccccc3F)coc2c1 | -61.6 |
| CCN1CC2C3CCC(C)(O3)C2C1 (stereo not drawn) | -73.1 |
| Fc1ccc(-c2csc(/C=C/c3ccc4c(c3)OCO4)n2)cc1 | 13.2 |
